The results in this text go back to PubChem BioAssay (NCI).

About 83,000 compounds went through this panel and 20% of them were active in at least one assay; those are over-represented in the sample as a whole.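 In brief: 96-well plates, 48 h treatment, single concentration, percent growth endpoint.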 Values without a mark were called inactive. The calls were made as follows: active = growth percent below 10; inactive = the rest.

The test concerns MDA-MB-468 breast. Kind of test: NCI-60 one-dose screen, 48 h (100 = growth as untreated, 0 = no growth, -100 = all killed). Conditions: 10 µM unless noted.
Take `FC(F)(F)c1ccc2c(c1)N(CCCN1CCN(C3CC3)CC1)c1ccccc1S2`: the growth is 54.1%.

Consider `O=C(/C=C/c1c(-c2ccccc2)[nH]c2ccccc12)S(=O)(=O)c1ccccc1`, for which the growth is 18.7%.

With `C=C(CC(=O)OC)C(C)=O`, the growth was 102%.
